{"source": "PubChem BioAssay (NCI)", "note": "This is part of a sample that, as a whole, favours compounds with a hit. Of some 83,000 tested, about 20% had one in any assay.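 Compound tested at a single concentration for 48 hours in 96-well plates; a percent growth value below 10 was scored as active.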 Values without a mark were called inactive. The source made the active and inactive calls.", "data": [{"test_system": "MDA-MB-468 breast", "assay": "NCI-60 one-dose screen, 48 h (100 = growth as untreated, 0 = no growth, -100 = all killed)", "settings": "10 µM unless noted", "values": [{"compound": "Nc1ccc(Cl)cc1", "growth": "97%"}, {"compound": "CCOC(=O)C(Cc1ccc(N(CCCl)CCCl)cc1)NC(=O)C(CC(C)C)NC(C)=O", "note": "(stereo unspecified)", "growth": "-45.6% (active)"}, {"compound": "C[C@@H]1CC[C@@H]2[C@@H]1[C@H](OC(=O)/C=C/C1CCCCC1)[C@]1(C3CCCCC3)C[C@@H](OC(=O)CO)[C@@]2(C)O1", "growth": "59.5%"}, {"compound": "COC(=O)[C@]12CCC(C)(C)C[C@H]1[C@H]1C(=O)C[C@@H]3[C@@]4(C)C[C@@]5(CC(C)(C)[C@@H]4CC[C@@]3(C)[C@]1(C)CC2)OO[C@@](C)(C(F)(F)F)O5", "growth": "84.5%"}, {"compound": "Oc1ccc(O)c2c1C1(Cl)C(Cl)=C(Cl)C2(Cl)C1(Cl)Cl", "growth": "4.54% (active)"}, {"compound": "CC[C@H](C)[C@H](NC(=O)N[C@@H](C)c1ccccc1)C(=O)N(C)[C@H](C[C@@H](OC(C)=O)c1nc(C(=O)N[C@@H](Cc2ccccc2)C[C@H](C)C(=O)OC)cs1)C(C)C", "growth": "-0.266% (active)"}, {"compound": "O=C1NC(=O)C(=Cc2cccn2CCCCCn2c3ccccc3c(=O)c3ccccc32)C(=O)N1", "growth": "107%"}, {"compound": "COc1ccc(C(=O)c2cc(OC)c(OC)c(OC)c2)cc1OC(C)=O", "growth": "43.1%"}, {"compound": "Nc1nc([Se])c2ncn(C3OC(CO)C(O)C3O)c2n1", "note": "(stereo unspecified)", "growth": "83.6%"}, {"compound": "Cn1cnnc1[S-].[Au+].c1ccc([PH+](c2ccccc2)c2ccccc2)cc1", "growth": "-49.1% (active)"}, {"compound": "CC[C@H](C)[C@H](NC(=O)[C@H]1CCCCN1C)C(=O)N(C)[C@H](C[C@@H](OC(C)=O)c1nc(C(=O)NC23C4C5C2C2C3C4C52C(=O)OC)cs1)C(C)C", "note": "(stereo partly specified)", "growth": "-2.75% (active)"}, {"compound": "COC(=O)[C@@H](C)C[C@H](Cc1ccccc1)NC(=O)c1csc([C@@H](C[C@H](C(C)C)N(C)C(=O)[C@H](C)NC(=O)[C@H]2CCCN2C)OC(C)=O)n1", "growth": "25.8%"}, {"compound": "Cc1cc(N(CCCl)CCCl)ccc1C=Nc1ccc(-c2csc(-c3ccccc3)n2)cc1", "growth": "3.69% (active)"}, {"compound": "COc1cc2c(O[C@@H]3OC[C@H](OC(C)=O)[C@H](OC(C)=O)[C@H]3O)c3c(c(-c4ccc5c(c4)OCO5)c2cc1OC)C(=O)OC3", "growth": "55.4%"}, {"compound": "C#C[C@]1(OC(=O)CCCCCC)CC[C@H]2[C@@H]3CCC4=CC(=O)CC[C@@H]4[C@H]3CC[C@@]21C", "growth": "39.6%"}, {"compound": "CCOC(=O)N[C@H]1CCc2c(Br)c(OC)c(OC)c(OC)c2-c2ccc(SC)c(=O)cc21", "growth": "-14.7% (active)"}, {"compound": "ClC1OC(Cl)(Cl)C(Cl)(Cl)OC1(Cl)Cl", "note": "(stereo unspecified)", "growth": "105%"}, {"compound": "[Cl][Hg][c]1cc[c]([Hg][Cl])o1", "growth": "-0.231% (active)"}, {"compound": "N#Cc1c(-n2c(Br)c(Br)c3cc(Br)ccc32)[nH]c2c(Br)cc(Br)cc12", "growth": "-16.3% (active)"}, {"compound": "CS(=N)(=O)CCC(N)C(=O)O", "note": "(stereo unspecified)", "growth": "106%"}, {"compound": "CC(=O)[O][Hg][c]1ccccc1", "growth": "-83.8% (active)"}, {"compound": "O=C1C(=Cc2cn(Cc3ccccc3)c3ccccc23)C(=O)N(Cc2ccccc2)C(=O)N1Cc1ccccc1", "growth": "-71.8% (active)"}, {"compound": "N#Cc1ncc(/N=C/c2ccc(N(CCCl)CCCl)cc2)s1", "growth": "-2.43% (active)"}, {"compound": "O=C(Nc1ccc(O)cc1)C(Cl)(Cl)Cl", "growth": "95.2%"}, {"compound": "C/C(=C\\c1ccn(-c2ccc(N)cc2F)n1)[C@@H]1C[C@@H]2O[C@]2(C)CCC[C@H](C)[C@H](O)[C@@H](C)C(=O)C(C)(C)[C@@H](O)CC(=O)O1", "growth": "8.6% (active)"}, {"compound": "CCCc1cc(O)c2c3c(c(=O)oc2c1)CN(C)CC3", "growth": "-3.7% (active)"}]}]}
